Our source for the composite z-score and z-score values is PubChem BioAssay.

The source made the active and inactive calls. Unless noted, how the calls were made is not given here.

The subject of experiment [1] is Wnt5a (protein binding on small-molecule microarray). Briefly: small molecules binding Wnt5a protein – biophysical, small-molecule microarray, 635/667 nm fluorescence, primary screen (AID 1142).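 Further: fluorescence read at 667 nm with signal to noise per printed feature.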 As to conditions: 635 nm fluorescence, higher = more signal.
The nature of experiment [2]: ATP-based viability of Huh7 replicon cells – cell-based, CellTiter-Glo luminescence, basal, 48 h, cytotoxicity control for HCV replication inhibitor project, primary screen (AID 1143).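 Further: Huh7 hepatoma cells carrying a hepatitis C replication reporter with no stimulus; test concentration not given here.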 As to conditions: higher = more signal, called active from +8 up or from −8 down.
The nature of experiment [3]: Pseudomonas biofilm growth suppression – PAO1 strain, BacTiter-Glo luminescence, LB-PBS, primary screen (AID 1144). Particulars: P. aeruginosa PAO1 biofilm, 12 h, higher = more signal.
Experiment [4] can be described thus: basal CRE-LacZ reporter activity in PC12 – cell-based, unstimulated, primary screen (AID 1145). As to conditions: no forskolin, luminescence, 4.5 h, higher = more signal, called active from +8 up or from −8 down.
Experiment [5] is described as follows: forskolin-driven CRE-LacZ activity in PC12 – cell-based, CRE-LacZ reporter, forskolin-stimulated, primary screen (AID 1146).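 Further: PC12 cells with 6xCRE LacZ reporter stimulated by forskolin 10 µM; beta-galactosidase reporter signal reflecting CREB driven transcription.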 As to conditions: luminescence, 4.5 h, higher = more signal, called active from +8 up or from −8 down.
Experiment [6] addresses Streptavidin (Streptomyces avidinii) (UniProt P22629). As to the kind of experiment: compounds binding control protein streptavidin – biophysical, small-molecule microarray, 635/667 nm fluorescence, artefact control for SMM compound annotation, primary screen (AID 1147).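 Further: signal reflects streptavidin binding to arrayed compounds as a control protein.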 Particulars: higher = more signal.
Experiment [7] is described as follows: probe aInhba binding on compound microarray – biochemical, small-molecule microarray, 635/667 nm fluorescence, primary screen (AID 1148).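 Further: score merges 667nm spot fluorescence with signal-to-noise for antibody binding to printed compounds.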 As to conditions: higher = more signal.
In experiment [8] the target is Torsin-1A (Homo sapiens) (UniProt O14656). Briefly: TOR1A wild-type binding on microarray – cell lysate, small-molecule microarray, lysate, 635/667 nm, primary screen (AID 1149). As to conditions: COS7 hTOR1A-WT lysate, 635 nm fluorescence, higher = more signal.
Experiment [9] shares this target. As to the kind of experiment: torsin A mutant lysate binding on microarrays – cell lysate, small-molecule microarray, COS7 lysate, 635/667 nm fluorescence, primary screen (AID 1150).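 Further: score pools 667 nm emission and signal to noise measuring lysate protein binding.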 Particulars: COS7 hTOR1A mutant lysate, 635 nm fluorescence, higher = more signal.
Experiment [10] relates to Sonic hedgehog protein (Shh). Briefly: Sonic hedgehog microarray binding compounds – biochemical, small-molecule microarray, 635/667 nm fluorescence, primary screen (AID 1151).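 Further: Shh protein binding to compounds spotted on small-molecule microarray slides; score combines spot fluorescence intensity with signal-to-noise across triplicate slides.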 As to conditions: 635 nm fluorescence, higher = more signal.

Torsin-1A (Homo sapiens), sequence (O14656 whole entry, looked up): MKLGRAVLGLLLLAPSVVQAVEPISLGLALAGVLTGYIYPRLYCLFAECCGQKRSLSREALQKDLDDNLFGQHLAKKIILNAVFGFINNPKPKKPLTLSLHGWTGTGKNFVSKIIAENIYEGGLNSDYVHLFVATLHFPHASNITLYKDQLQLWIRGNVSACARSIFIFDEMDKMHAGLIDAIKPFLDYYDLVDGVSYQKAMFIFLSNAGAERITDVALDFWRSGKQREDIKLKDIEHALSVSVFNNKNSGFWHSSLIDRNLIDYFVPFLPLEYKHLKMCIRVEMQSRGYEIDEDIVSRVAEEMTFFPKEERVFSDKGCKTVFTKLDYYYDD
Streptavidin (Streptomyces avidinii), sequence (P22629 whole entry, looked up): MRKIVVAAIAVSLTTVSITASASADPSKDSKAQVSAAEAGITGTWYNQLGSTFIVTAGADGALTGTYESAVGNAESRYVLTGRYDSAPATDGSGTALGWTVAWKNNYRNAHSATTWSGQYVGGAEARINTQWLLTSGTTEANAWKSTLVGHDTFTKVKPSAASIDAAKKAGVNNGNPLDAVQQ

In the case of `COC(=O)[C@@H]1CC[C@@H](C)[C@H](c2ccc(Br)cc2)N1`, the composite z-score in experiment [1] is -0.0771; in experiment [6] it was -0.165; in experiment [7] it was -0.249; in experiment [8], 0.303; in experiment [9], 0.145; in experiment [10], -0.139. The z-score is -1.09 (inactive) in experiment [2], 0.328 (inactive) in experiment [3], -0.258 (inactive) in experiment [4] and -1.02 (inactive) in [5].

In the case of `O=C1C[C@@H](O)[C@@H](O)[C@@H]2[C@@H]3C(=O)N(c4cccc(Oc5ccccc5)c4)C(=O)[C@@H]3CC[C@H]12`, the composite z-score in experiment [1] is 0.114; in experiment [6], 0.0742; in [7] it was -0.183; in experiment [8], 0.162; in [9], 0.331; in [10], 0.669. Besides, the z-score is 0.393 (inactive) in [2], 0.247 (inactive) in experiment [3], 2.51 (inactive) in [4] and 0.287 (inactive) in [5].

As for `COc1ccc(COC(=O)NN=C2C[C@@H](O)[C@@H](O)[C@@H]3[C@@H]4C(=O)N(C5CCCCC5)C(=O)[C@@H]4CC[C@H]23)cc1`, the composite z-score is -0.244 in experiment [1]; -0.332 in experiment [6]; -0.337 in experiment [7]; -0.0324 in experiment [8]; 0.408 in experiment [9]; -1.61 in experiment [10]. In addition, the z-score in experiment [2] was -0.146 (inactive); in experiment [3] it was 0.345 (inactive); in experiment [4] it was 1.61 (inactive); in [5], -0.0264 (inactive).

With `CC(=O)OC[C@H]1O[C@H](CC=NO[C@H](C)c2cn([C@H](CO)Cc3ccccc3)nn2)C=C[C@@H]1OC(C)=O`, the composite z-score was 0.315 in [1]; 1.35 in experiment [6]; -0.218 in [7]; 0.56 in [8]; 0.579 in experiment [9]; 0.805 in experiment [10]. Also, the z-score in experiment [2] is 0.089 (inactive); in [3], -0.738 (inactive); in [4], 0.839 (inactive); in [5] it was 0.731 (inactive).

Consider `CCCCC#C[C@@H]1C=C[C@H](Oc2ccc(C(=O)OC)cc2)[C@@H](COC(=O)OCC)O1`, for which the composite z-score in experiment [1] was 0.769; in [6], 0.25; in experiment [7], -0.128; in experiment [8] it was 0.346; in [9], 0.358; in [10], 1.12. Further, the z-score in experiment [2] is -4.3 (inactive); in [3], 0.0612 (inactive); in [4] it was 0.291 (inactive); in experiment [5], 1.13 (inactive).

On to `C#CCCCON=C1C[C@@H](O)[C@@H](O)[C@@H]2[C@@H]3C(=O)N(C(C)(C)C)C(=O)[C@@H]3CC[C@H]12`, for which the composite z-score was -0.19 in experiment [1]; 0.941 in [6]; 0.0228 in experiment [7]; -0.309 in [8]; -0.123 in [9]; -0.914 in experiment [10]. In addition, the z-score in experiment [2] is 0.0285 (inactive); in [3] it was 0.189 (inactive); in experiment [4] it was 0.608 (inactive); in experiment [5], 0.0692 (inactive).

For the molecule `O=C1C[C@@H](O)[C@@H](O)[C@@H]2[C@@H]3C(=O)N(Cc4ccc5c(c4)OCO5)C(=O)[C@@H]3CC[C@H]12`, the composite z-score is -0.005 in [1]; 0.139 in experiment [6]; -0.152 in experiment [7]; 0.0825 in experiment [8]; 0.339 in experiment [9]; 0.256 in experiment [10]. In addition, the z-score in [2] was -0.104 (inactive); in experiment [3], -0.396 (inactive); in experiment [4], 0.516 (inactive); in experiment [5] it was 0.244 (inactive).

In the case of `C#CCCCON=C1[C@H]2CCn3c(=O)n(C)c(=O)n3[C@H]2[C@H](O)[C@@H]2O[C@H]12`, the composite z-score in experiment [1] stood at 0.119; in experiment [6], 0.38; in [7] it was 0.0471; in [8], 0.326; in experiment [9], 0.693; in experiment [10], 0.837. Moreover, the z-score in experiment [2] was 0.119 (inactive); in experiment [3], 0.806 (inactive); in [4] it was 0.523 (inactive); in experiment [5] it was -0.149 (inactive).

For the molecule `COC(=O)[C@@H]1CC[C@H](C)[C@@H](c2ccc(C)cc2)N1C(=O)c1ccc(C=NO[C@@H](C)c2cn([C@H](CO)Cc3ccccc3)nn2)cc1`, the composite z-score in experiment [1] is 0.408; in [6] it was 0.279; in experiment [7], -0.024; in experiment [8], 0.243; in [9], 0.634; in [10], 0.738. For the same molecule, the z-score in experiment [2] is -2.15 (inactive); in experiment [3], 0.476 (inactive); in experiment [4], 5.32 (inactive); in [5], -0.216 (inactive).

`C=C(C)C(=O)OCC1CN2[C@@H](CC[C@@H](C)[C@@H]2c2ccc(Br)cc2)C(=O)O1` (stereo not given in full): the composite z-score in [1] is 0.192; in experiment [6], 0.33; in experiment [7], -0.0627; in [8], -0.2; in experiment [9], 1.13; in experiment [10] it was 0.486. In addition, the z-score in experiment [2] was -0.295 (inactive); in [3], 1.34 (inactive); in experiment [4], 1.91 (inactive); in experiment [5], -0.0828 (inactive).

As to `C#CCCCON=C1C[C@@H](O)[C@@H](O)[C@@H]2[C@@H]3C(=O)N(c4ccc(F)cc4F)C(=O)[C@@H]3CC[C@@H]12`, the composite z-score in experiment [1] is 0.09; in [6], -0.091; in experiment [7], -0.213; in [8], 0.061; in [9], 0.0576; in experiment [10] it was 0.351. The z-score in [2] was -0.459 (inactive); in experiment [3], 0.589 (inactive); in experiment [4], -0.564 (inactive); in experiment [5] it was -0.392 (inactive).

For the molecule `CCOC(=O)NN=C1C[C@@H](O)[C@@H](O)[C@@H]2[C@@H]3C(=O)N(c4cccc(Oc5ccccc5)c4)C(=O)[C@@H]3CC[C@H]12`, the composite z-score in experiment [1] is 0.0643; in experiment [6] it was 0.948; in [7] it was -0.129; in experiment [8], 0.933; in experiment [9] it was 0.0519; in experiment [10], 0.206. Besides, the z-score in [2] is -1.16 (inactive); in experiment [3], -0.215 (inactive); in [4], 0.523 (inactive); in experiment [5], 0.583 (inactive).

For the molecule `Cc1ccc(S(=O)(=O)N[C@H]2COC(=O)CC=C[C@H](C)[C@@H](NS(=O)(=O)c3ccc(C)cc3)COC(=O)CC=C[C@@H]2C)cc1`, the composite z-score in [1] was -0.11; in [6], 1.17; in [7], -0.0645; in experiment [8] it was 0.649; in experiment [9], 0.741; in experiment [10], 0.483. The z-score is -0.591 (inactive) in experiment [2], -0.681 (inactive) in experiment [3], -0.008 (inactive) in experiment [4] and 0.556 (inactive) in experiment [5].

On to `CO[C@H]1COC(=O)CCC[C@@H](C)[C@H](OC)COC(=O)[C@@H]2CCCN2C(=O)CC=C[C@@H]1C`, for which the composite z-score is 0.236 in [1]; -0.44 in [6]; -0.101 in experiment [7]; 2.64 in experiment [8]; 1.05 in [9]; 2.06 in [10]. For the same molecule, the z-score in experiment [2] is -0.717 (inactive); in experiment [3] it was 0.55 (inactive); in [4], -0.385 (inactive); in [5], -0.0072 (inactive).

For `COC(=O)CC=C[C@@H](C)[C@H](OCc1cccc(-c2ccccc2)c1)C1CCCCC1`, the composite z-score was -0.106 in experiment [1]; 1.85 in [6]; -0.176 in experiment [7]; 0.439 in experiment [8]; -0.17 in [9]; 0.412 in experiment [10]. The z-score in experiment [2] was -0.44 (inactive); in [3] it was 0.125 (inactive); in [4] it was 0.68 (inactive); in [5] it was -0.198 (inactive).
